ER stress death = ER stress cell death inhibition | AID 1010 | 48,000 tested, 0.33% active | CSM14.1 thapsigargin ER stress survival, ATP luminescence | relative survival (cellular ATP), % at 15 µg/mL (by protocol);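 active = survival measured by cellular ATP above 50% at 15 µg/ml in the first screen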;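 also: cell death triggered by about 15 µM thapsigargin; ATP read 24 h after thapsigargin was added; plate controls were thapsigargin with DMSO for no effect and DMSO without thapsigargin for full effect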
Starred values were filed as active, the others as inactive. The sample as a whole holds a higher share of hits than the screen did.

SMILES	ER stress death
O=C(CN1CC[n+]2c(-c3cccs3)csc21)c1ccccc1	59*
COc1ccccc1CC(=O)Nc1cc(C)ccn1	7
COc1cc(/C=C2\SC(=S)N(C)C2=O)cc(Br)c1O	-3
O=C(Nc1ccc2c(c1Cl)C(=O)c1ccccc1C2=O)c1ccccc1	3
O=C(c1ccc([N+](=O)[O-])cc1)N1CCN(Cc2cccc(Oc3ccccc3)c2)CC1	69*
Cc1ccc(NCC(=O)N/N=C\c2c(Br)cc(Br)c(O)c2Br)cc1	-6
CCOc1ccccc1/C=C1\C(=O)N(CCOC)C(C)=C1C(=O)OC	0
NC(=O)SCC(=O)Nc1ccccc1Br	4
O=C(NCC1CCCO1)c1ccc(C2SCC(=O)N2Cc2ccccc2)cc1 (stereo not given)	0
COC(=O)c1c(NC(=O)C2C3CCC(C3)C2C(=O)O)sc2c1CCCCC2 (stereo not given)	1
COc1ccc(CCNC(=O)C(=O)Nc2ccc3c(c2)OCCO3)cc1OC	-8
CC1(C)OC2OC(C(=O)Nc3ccccc3)C3OC(C)(C)OC3C2O1 (stereo not given)	1
CN(C)C=NC(=O)/C(C#N)=C1\CCc2ccccc2N1	-4
CC(C)CC(=O)N1CCN(Cc2cccc(C(F)(F)F)c2)CC1	-9
Oc1ccc2ccccc2c1CN1CCOCC1	0
COc1ccc(CC(=O)N2CCN(c3cccc(Cl)c3)CC2)cc1OC	7
O=C(O)COc1ccccc1/C=N/NC(=O)/C(=C\c1ccc2c(c1)OCO2)NC(=O)c1ccccc1	-4
C=CCOc1cc(Br)c(/C=C2\C(=O)NC(=O)N(c3ccc(C)cc3)C2=O)cc1OC	-2
O=c1c2ccccc2c(-c2ccccc2)nn1-c1cc(N2CCN(CCO)CC2)ccc1[N+](=O)[O-]	-4
COc1ccc(C2CC(=O)C3=C(C2)Nc2ccccc2NC3c2ccc(OCc3ccccc3)cc2)cc1 (stereo not given)	94*
Cc1ccccc1CN1CCN(C(=O)C(c2ccccc2)c2ccccc2)CC1	97*
O=C1CC(c2ccccc2)CC2=C1C(c1cccnc1)N(C(=O)c1ccccc1)c1ccccc1N2 (stereo not given)	79*
COCCNC(=O)c1ccc(Cl)c([N+](=O)[O-])c1	2
COc1ccc(C2Nc3ccccc3NC3=C2C(=O)CC(c2ccccc2)C3)c(OC)c1 (stereo not given)	7
CC(=O)Nc1ccc(C2(O)COc3ccccc3O2)cc1 (stereo not given)	16
SMILES	ER stress death
COC(=O)c1ccc(C2Nc3ccccc3NC3=C2C(=O)CC(C)(C)C3)cc1 (stereo not given)	7
Cc1ccc(O)c(C=Nc2cccc3nsnc23)c1	0
COc1cccc(OCCNc2cc(N3CCCC3)ccc2[N+](=O)[O-])c1	8
Cc1oc(C(=O)O)cc1CSC(C)C(=O)O (stereo not given)	-2
COc1ccc(C2C(C(=O)c3ccccc3)C(=O)CC(C)(O)C2C(=O)c2ccccc2)cc1 (stereo not given)	58*
Cc1ccc(NC(=O)c2c(NC(=O)c3ccc(C)cc3)sc3c2CCC3)cc1	-4
O=C(N/C(=C/c1cccs1)c1nc2ccccc2[nH]1)c1ccccc1	-2
O=C(Nc1cccc(Br)c1)c1cccs1	5
COc1ccc2ccccc2c1-c1nnc2ccc3ccccc3n12	7
COc1cccc(CN2CCN(C(=O)c3cc(OC)cc(OC)c3)CC2)c1	3
COc1ccc(C2Nc3ccccc3C(=O)N2c2ccc(C)cc2)cc1Cn1nnc2ccccc21 (stereo not given)	7
COc1cccc(-n2c(/C=C/c3c(C)[nH]c4ccccc34)nc3ccccc3c2=O)c1	1
Cc1ccc(C(=O)N/C(=C/c2ccc(-c3ccccc3[N+](=O)[O-])o2)C(=O)NCc2ccco2)cc1	-4
COc1ccc(C2C3=C(CC(c4ccccc4)CC3=O)Nc3ccccc3N2C(=O)C(C)C)cc1OC (stereo not given)	2
O=C(c1cccnc1)N1CCCc2ccccc21	10
COc1ccc(C(NC(=O)c2ccccc2)c2ccc3cccnc3c2O)cc1 (stereo not given)	7
CN(C)c1ccc(/C=C/C=C/c2cc[n+](CCCS(=O)(=O)[O-])cc2)cc1	-1
O=C(NCc1ccc(Cl)cc1)c1cnn2c(C(F)(F)F)cc(-c3ccco3)nc12	9
Cc1ccc([N+](=O)[O-])cc1-c1ccc(/C=C2/C(=O)NC(=O)N(C)C2=O)o1	2
COC(=O)C1=C(C(=O)OC)SC(=C2C(=S)C(C)(C)N(C(=O)c3ccc(OC)cc3)c3ccc(OC)cc32)S1	6
O=C1C=C(NCCc2c[nH]c3ccccc23)CC(c2ccccc2)C1 (stereo not given)	54*
CCOc1ccccc1NC(=O)c1c(NC(=O)c2ccccc2F)sc2c1CCCCC2	12
CCN(CC)c1ccc(/C=C2\C(=O)NC(=O)N(c3ccccc3OC)C2=O)cc1	-3
COC(=O)c1cc(NC(=O)/C=C/c2ccc(F)cc2)cc(C(=O)OC)c1	4
COCC(=O)Nc1cc(Cl)ccc1C	4
SMILES	ER stress death
O=c1oc2c3c(ccc2c2c1CCC2)OCN(c1ccc(Cl)cc1)C3	10
Cc1ccc(C(=O)N/C(=C\c2cccc([N+](=O)[O-])c2)C(=O)NCC(C)C)cc1	3
COc1ccc(-c2nc(-c3ccc(O)cc3)[nH]c2-c2ccc(OC)cc2)cc1	-10
CCC(=O)N1c2ccccc2NC2=C(C(=O)CC(C)(C)C2)C1c1ccc(C#N)cc1 (stereo not given)	-3
Cc1ccc(N=C2SC(C(=O)O)CC(=O)N2C)cc1Cl (stereo not given)	-2
COc1ccc(C2Nc3ccccc3NC3=C2C(=O)CC(c2ccc(Cl)cc2)C3)cc1 (stereo not given)	8
CC1(C)CC(=O)C2=C(C1)Nc1ccccc1N(C(=O)c1ccccc1)C2c1ccc(C#N)cc1 (stereo not given)	16
CCOc1cccc(C2Nc3ccccc3NC3=C2C(=O)CC(c2ccc(OC)cc2)C3)c1 (stereo not given)	106*
CC1CC(Nc2ccccc2)c2ccccc2N1C(=O)/C=C/c1ccco1 (stereo not given)	51*
Cc1ccccc1CN1CCN(C(=O)c2cccc(Cl)c2)CC1	2
COc1ccc(NC(=O)CCN2C(=O)/C(=C\c3ccc(C)cc3)SC2=S)cc1	51*
CC(NC(=O)c1ccccc1)C12CC3CC(CC(C3)C1)C2 (stereo not given)	1
O=C1CC(c2ccccc2)CC2=C1C(c1ccc(Cl)c([N+](=O)[O-])c1)Nc1ccccc1N2 (stereo not given)	100*
CC(=O)NC(=Nc1nc(C)c2cc(C)cc(C)c2n1)NC(C)=O	0
O=C(CN(c1cccc(Cl)c1)S(=O)(=O)c1ccccc1)NC12CC3CC(CC(C3)C1)C2	14
CC(=O)NC(c1ccc2c(c1)OCO2)c1ccc2cccnc2c1O (stereo not given)	77*
O=C1c2ccccc2C2(O)OC(c3ccccc3)=C(c3nc4ccccc4s3)C12O (stereo not given)	6
COc1ccc(C2(CNC(=O)C3(c4ccccc4)CCCC3)CCCC2)cc1OC	2
N#C/C(=C\c1ccc(-c2ccc(Cl)c(C(=O)O)c2)o1)C(=O)NCC1CCCO1 (stereo not given)	12
CCOc1ccccc1CN(CCc1ccc2c(c1)OCO2)Cc1cc(OC)ccc1OC	3
Cc1ccc(C2Nc3ccccc3NC3=C2C(=O)CC(c2ccc(Cl)cc2)C3)cc1[N+](=O)[O-] (stereo not given)	7
O=C(C(c1ccccc1)c1ccccc1)N1CCN(Cc2ccc(F)cc2)CC1	63*
CC1C(O)C(C)C(c2ccccc2)N(C)C1c1ccccc1 (stereo not given)	1

Compound activity: PubChem BioAssay, Sanford-Burnham Center for Chemical Genomics
